{
  "source": "PubChem BioAssay AID2284368",
  "about": "(EPA ToxCast)",
  "note": "Records with an inconclusive call do not appear. Activity calls are given as the source filed them. Rule for the calls: active = hit-call score of the fitted dose curve at least 0.9, where 1 is the maximum; inconclusive = response in the unintended direction; inactive = score below 0.9.",
  "data": [
    {"target": "Estrogen receptor (Homo sapiens) (UniProt P03372)", "sequence (P03372 whole entry, looked up)": "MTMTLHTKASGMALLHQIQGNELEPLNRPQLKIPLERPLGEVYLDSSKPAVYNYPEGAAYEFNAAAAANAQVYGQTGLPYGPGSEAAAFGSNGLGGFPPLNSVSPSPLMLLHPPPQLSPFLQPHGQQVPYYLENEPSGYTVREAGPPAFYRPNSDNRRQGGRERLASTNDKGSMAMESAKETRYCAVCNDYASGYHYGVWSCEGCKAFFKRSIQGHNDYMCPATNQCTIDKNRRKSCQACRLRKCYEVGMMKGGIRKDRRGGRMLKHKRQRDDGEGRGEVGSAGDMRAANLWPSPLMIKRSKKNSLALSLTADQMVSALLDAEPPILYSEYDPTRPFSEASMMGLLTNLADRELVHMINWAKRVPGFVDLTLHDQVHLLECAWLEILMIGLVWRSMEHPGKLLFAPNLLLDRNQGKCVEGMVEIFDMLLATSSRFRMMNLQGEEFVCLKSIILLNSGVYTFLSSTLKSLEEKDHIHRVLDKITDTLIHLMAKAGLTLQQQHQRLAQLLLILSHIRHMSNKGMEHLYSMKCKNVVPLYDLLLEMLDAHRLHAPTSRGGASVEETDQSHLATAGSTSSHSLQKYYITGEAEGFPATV", "assay": "ATG_hERa_EcoTox2: Attagene TRANS-FACTORIAL EcoTox-2 HepG2 Assay for human Estrogen Receptor (ER)", "experimental": "ATG_EcoTox2 is a cell-based, multiplexed assay created by modifying the existing Attagene TRANS-FACTORIAL system to include a panel of nuclear receptors from some or all the following species: human (Homo sapiens), african clawed frog (Xenopus laevis), rainbow trout (Oncorhynchus mykiss), japanese medaka (Oryzias latipes), and zebrafish (Danio rerio). The ECOTOX2-FACTORIAL format uses HepG2, a human liver cell line, with measurements taken at 24 hours after chemical dosing in a 24-well plate. ATG_hERa_EcoTox2 is one of 29 assay components measured or calculated from the ATG_EcoTox2 assay. It is designed to make measurements of mRNA induction, a form of inducible reporter, as detected with fluorescence intensity signals by Reverse transcription polymerase chain reaction (RT-PCR) and Capillary electrophoresis technology.The assay endpoint ATG_hERa_EcoTox2 was analyzed in the positive analysis fitting direction relative to DMSO as the negative control and baseline of activity. Using a type of inducible reporter, measures of mRNA for gain-of-signal activity can be used to understand the reporter gene at the transcription factor-level as they relate to the gene ER. Furthermore, this assay endpoint can be referred to as a primary readout, because this assay has produced multiple assay endpoints where this one serves a reporter gene function. To generalize the intended target to other relatable targets, this assay endpoint is annotated to the nuclear receptor intended target family, where the subfamily is steroidal.\nHuman liver HepG2 cells are transiently transfected with multiple reporter transcription units (MRTUs) in 6-well plates using FuGene 6 reagent (Roche; 3 ml FuGene/1 mg DNA). The MRTU constructs are regulated by a cis-regulating element (promoter). Each RTU expresses a GAL4-UAS that regulates the transcription of a nearby target reporter gene sequence. A major difference between the CIS and TRANS system is that in CIS activities of endogenous TFs are measured, whereas the TRANS assay evaluates changes in activities of exogenous, chimeric NR-Gal4 proteins. […] At the end of 24 hour incubation, total RNA was isolated using TriZol reagent (Invitrogen). The isolated RNA is then reverse-transcribed using oligo(dT) primer and Mo-MLV reverse transcriptase (Invitrogen) with DNAse I (Ambion) treatment for 30 min. The one-tenth of the produced cDNA was amplified by PCR using Taq DNA polymerase (Invitrogen) and two reporter sequence-specific primers. […] The fragments were purified using Qiaquick PCR columns (Qiagen), analyzed on an ABI 3130xL genetic analyzer (Applied Biosystems) with peak positions identified by using a set of X-rhodamine (ROX)-labeled MapMarker1000 molecular weight standards (BioVentures). […]", "values": [
      {"molecule": "[Cl][Sn]([c]1ccccc1)([c]1ccccc1)[c]1ccccc1", "outcome": "inactive"},
      {"molecule": "CCCCOCN(C(=O)CCl)c1c(CC)cccc1CC", "outcome": "inactive"},
      {"molecule": "O=S(=O)(O)C(F)(F)C(F)(F)C(F)(F)C(F)(F)C(F)(F)C(F)(F)F", "AC50": "50 µM (active)"},
      {"molecule": "O=P(Oc1ccccc1)(Oc1ccccc1)Oc1ccccc1", "AC50": "3.41 µM (active)"}
    ]}
  ]
}
